Out of some 300,000 compounds screened, about 3,300 (1.1%) were called active. Not shown: some 6% with an inconclusive outcome.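 The calls were made as follows: active = more than half of the replicate wells show a fall in the fluorescence ratio signal beyond about 16% (limit read from the data, passing the limit was not always enough); inconclusive = exactly half of the replicate wells pass the set limit; inactive = fewer than half of replicates pass the limit.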 Only a selection was taken, and actives are over-represented in it overall.

This assay relates to Ran GTPase (GTP-bound) - importin-beta complex. The experiment in a line: inhibitors of RanGTP-importin-beta interaction, primary screen, biochemical, FRET, CFP-Ran, YFP-importin-beta, homogeneous (AID 2216).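 Also: 0% = DMSO wells and 100% = Ran loaded with GDP instead of GTP.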 The settings on record: cell-free CFP-Ran/YFP-importin-beta FRET ratio; active compounds read high; concentration not given here.
Regarding `Cc1cccn2c(=O)c(/C=C(\C#N)C(N)=O)c(N3CCCCCC3)nc12`, the inhibition is -1.31% (inactive).

For the compound `CCCC(=O)Nc1ccc(C(=O)N/N=C/c2ccc[nH]2)cc1`, the inhibition is 2.49% (inactive).

In the case of `COc1ccccc1/C=C/C1=NC(=C\N(C)C)/C(=O)O1`, the inhibition is 37% (active).

Consider `Nc1ccccc1/C=N\N=C/c1ccccc1N`, for which the inhibition is 1.49% (inactive).

On to `Cc1ccc(S(=O)(=O)CC(=O)Nc2sc(C)c(C)c2C(N)=O)cc1`, for which the inhibition is 1.11% (inactive).

As to `CCOC(=O)c1c(C)oc2ccc(OCC(=O)N(CC)CC)cc12`, the inhibition is -3.75% (inactive).

Take `CCCCOc1ccc(CSC(=N)N)cc1[N+](=O)[O-]`: the inhibition was -0.296% (inactive).

`CC(C)CN(C(=O)COC(=O)c1ccc(Cl)c(N)c1)c1c(N)n(Cc2ccccc2)c(=O)[nH]c1=O`: the inhibition is 3.15% (inactive).

On to `O=C(NCCSc1ncc(-c2ccccc2)[nH]1)c1ccco1`, for which the inhibition is 3.47% (inactive).

For the compound `CC(=O)c1cc(C#N)c(N2CCCCC2)nc1C`, the inhibition is 2.36% (inactive).

In the case of `COC(=O)c1ccc2c(C(C)(C)O)c(C(C)(C)O)[nH]c2c1`, the inhibition was 35.4% (active).

In the case of `COc1ccc(C2CC(c3cccs3)=NN2C(=O)CCC(=O)O)cc1OC` (stereo not given), the inhibition was -4.44% (inactive).

For the compound `COC(=O)c1cc(OC)c(OC)cc1NC(=O)CSc1ccc(C)cc1`, the inhibition was -0.733% (inactive).

As to `Cc1ccc2nc(NC(=O)CSc3nc(=O)n(CCCN(C)C)c4c3CCC4)sc2c1`, the inhibition was 1.53% (inactive).

With `Fc1ccc(NC(=S)N2CCc3[nH]c4ccccc4c3C2)cc1`, the inhibition is 9.84% (inactive).

For the compound `Cc1ccc(NC(=O)CSCC(=O)Nc2sccc2C#N)cc1`, the inhibition is -2.13% (inactive).

Consider `O=C(N/N=C/c1cccnc1)c1cc2ccccc2cc1O`, for which the inhibition was -5.78% (inactive).

For `COc1cc(C(=O)N(C)Cc2cccc(OC)c2OC)ccc1OCC(=O)Nc1cccc(C(F)(F)F)c1`, the inhibition is -1% (inactive).

As for `COc1cccc(COC(=O)C2CCN(S(=O)(=O)c3cccs3)CC2)c1OC`, the inhibition is 8.84% (inactive).

`CCOc1ccc(-n2c(O)c(/C=N/c3ccnn3Cc3ccncc3)c3ccccc3c2=O)cc1`: the inhibition is 0.299% (inactive).

Regarding `COc1ccc(NC(=O)CN(C)C(=O)c2cccc(S(=O)(=O)N3CCN(c4ccccc4)CC3)c2)cc1`, the inhibition is 5.36% (inactive).

With `CCCCn1c(N)c(N(CC(C)C)C(=O)c2cccc(S(=O)(=O)N3CCN(C(C)=O)CC3)c2)c(=O)[nH]c1=O`, the inhibition was 6.15% (inactive).

Consider `COc1ccc(C2C(C#N)=C(N)N(c3ncn[nH]3)C3=C2C(=O)CCC3)cc1` (stereo not given), for which the inhibition was 2.61% (inactive).

For `O=C(CCNC(=O)c1ccc(Br)cc1)NCCCc1ccccc1`, the inhibition was 1.56% (inactive).

For the compound `CCCCN1C(N)=NC[C@@H]1Cc1ccccc1`, the inhibition is -2.74% (inactive).

Consider `CCCCn1c(N)c(N(CC(C)C)C(=O)c2cccc(S(=O)(=O)N3CC(C)OC(C)C3)c2)c(=O)[nH]c1=O` (stereo not given), for which the inhibition is -2.71% (inactive).

In the case of `CCOC(=O)c1c(-c2ccccc2)oc2ccc(OCC(N)=O)cc12`, the inhibition is 0.113% (inactive).

For the compound `O=C(NCCOc1cccnc1)c1ccc(OC2CCN(Cc3ccccn3)CC2)cc1`, the inhibition was 0.854% (inactive).

`CCCCN1C(N)=NC[C@@H]1CC1CCCCC1`: the inhibition was 0.418% (inactive).

On to `CCOc1ccccc1NC(=O)c1cccnc1`, for which the inhibition was -0.62% (inactive).

As for `Cc1nc(Nc2ccc(S(=O)(=O)N3CCCC3)cc2)c2nnn(Cc3ccccc3)c2n1`, the inhibition was 5.61% (inactive).

Consider `Cc1cc(C)c(OCC(=O)N/N=C/c2ccco2)c(C)c1`, for which the inhibition was -4.28% (inactive).

For the compound `CC(Sc1nc(-c2ccccc2)cc(C(F)(F)F)n1)C(=O)Nc1ccc2c(c1)OCO2` (stereo not given), the inhibition was -1.24% (inactive).

On to `Cc1cc(C)c(C)c(S(=O)(=O)N2CCN(C(=O)c3ccc4c(=O)n5c(nc4c3)CCC5)CC2)c1C`, for which the inhibition is 0.31% (inactive).

`COC(=O)C1=C(C)N(c2ccc(Br)cc2)C(=O)/C1=C\c1ccco1`: the inhibition was 5.89% (inactive).

Regarding `CCCc1cc(=O)oc2c(C)c(OCC(=O)N3CCC(C(=O)O)CC3)ccc12`, the inhibition is 0.461% (inactive).

As to `CCOC(=O)c1ccc(NC(=O)c2c(NCc3ccccc3)[nH]c(=O)[nH]c2=O)cc1`, the inhibition was -5.92% (inactive).

For `CC1=C(C(=O)Nc2ccccc2)C(c2ccco2)C(C#N)=C(SCC(N)=O)N1` (stereo not given), the inhibition is -0.887% (inactive).

As for `Cc1ccnc(NC(=O)CNC(=O)c2ccccc2)c1`, the inhibition is 5.13% (inactive).

Turning to `O=S(=O)(NC1CCCCC1N1CCC(O)CC1)c1ccc(Cl)cc1` (stereo not given), the inhibition was 74.6% (active).

Turning to `Cc1nc(-c2ccccc2)sc1C1(C)CC(c2cccnc2)=NO1` (stereo not given), the inhibition is 4.13% (inactive).

Regarding `CCN(CCCNC(=O)c1ccc2c(c1)NC(=O)CN2C)c1cccc(C)c1`, the inhibition is 20.7% (active).

Regarding `COc1ccccc1NC(=O)Nc1nc(CC(=O)Nc2ccccc2F)cs1`, the inhibition is 1.51% (inactive).

As to `Cc1cc(-c2nnc(SCC(=O)Nc3ccc(S(N)(=O)=O)cc3)n2N)n[nH]1`, the inhibition was 0.809% (inactive).

Consider `COc1ccc(NC(=O)CCC(=O)N2CCN(S(=O)(=O)c3ccc(C)cc3)CC2)c(OC)c1`, for which the inhibition is 2.41% (inactive).

On to `CCCn1nc(NC(=O)C(C)C)c2cc3cc(OC)ccc3nc21`, for which the inhibition was 57.9% (active).

Consider `CCN(CCO)C(=S)Nc1cc(C(=O)OC)ccc1C(=O)OC`, for which the inhibition is 16.3% (active).

With `NC(N)=Nc1nc(-c2ccccc2)c2cc(Cl)ccc2n1`, the inhibition was 4.42% (inactive).

For the compound `CCN1C(=O)[C@H]2[C@@H](c3ccc(-c4ccc(F)cc4)cc3)N[C@@](Cc3ccccc3)(C(=O)OC)[C@H]2C1=O`, the inhibition is -2.12% (inactive).

As to `CCOC(=O)NC(=O)/C(C#N)=C\c1ccccc1`, the inhibition was 5.82% (inactive).

Regarding `O=C(NCCCN1CCCC1=O)c1ccc(S(=O)(=O)Nc2ccccc2)cc1`, the inhibition was -2.45% (inactive).

Turning to `Cc1cc(C)c(-c2c(O)c3ccccc3n(C)c2=O)c(C)c1`, the inhibition is -1.11% (inactive).

Consider `COc1ccc2c(CN3CCN(S(=O)(=O)c4cccs4)CC3)cc(=O)oc2c1`, for which the inhibition is -2.73% (inactive).

As for `COc1ccccc1C(=O)Nc1ccccc1C(=O)Nc1ccccc1`, the inhibition was 3.3% (inactive).

Regarding `N=c1oc2ccccc2cc1C(=O)NCc1ccccc1`, the inhibition was 2.48% (inactive).

With `CC(OC(=O)CNC(=O)c1cccc(F)c1)C(=O)NC1CCCCC1C` (stereo not given), the inhibition is 18.8% (active).

Turning to `O=C1CC2(CCCC2)Oc2ccc(Cl)cc21`, the inhibition is -0.936% (inactive).

Turning to `CCN(CC)CCn1c(N)c(S(=O)(=O)c2ccccc2)c2nc3ccccc3nc21`, the inhibition is 0.032% (inactive).

`COCCN1C(=O)N[C@@H](CCc2ccccc2)[C@H](C(C)=O)[C@H]1C`: the inhibition was -2.31% (inactive).

Regarding `CCOC(=O)c1cc(NC(=O)c2cccnc2)ccn1`, the inhibition was -2.83% (inactive).

Turning to `Cc1ccc(C2=C/C(=C\c3cccnc3)C(=O)O2)cc1`, the inhibition was 8.88% (inactive).

`CCn1c(=N)c(S(=O)(=O)c2ccc(F)cc2)cc2c(=O)n3ccccc3nc21`: the inhibition is 152% (active).

As for `Cc1cccn2c(=O)nc(SCC(=O)NCc3ccccc3Cl)nc12`, the inhibition is -2.28% (inactive).

Take `O=C1c2ccccc2C(=O)c2c1cccc2N1CCN(C/C=C/c2ccccc2)CC1`: the inhibition is -1.77% (inactive).

Regarding `CCN(CC)c1ccc2oc(=O)c(C)nc2c1`, the inhibition was -87.9% (inactive).

For the compound `Cc1cc(C)c(S(=O)(=O)NCC(c2ccc3c(c2)OCO3)N2CCOCC2)c(C)c1` (stereo not given), the inhibition was 2.24% (inactive).

As for `CCCCn1c(N)c(N(CC(C)C)C(=O)CN(C)S(=O)(=O)c2ccc(F)cc2)c(=O)[nH]c1=O`, the inhibition is 6.85% (inactive).

With `CCOc1ccc2nc(NCCNS(=O)(=O)c3ccccc3)c(C#N)cc2c1`, the inhibition is 127% (active).

Consider `O=C(Cc1ccc(S(=O)(=O)N2CCOCC2)s1)NCCOc1ccccc1F`, for which the inhibition was 0.747% (inactive).

As for `C/C(=N\NC(=O)CC(C)C)c1c(C(F)(F)F)[nH]n(-c2nc3ccccc3s2)c1=O`, the inhibition is 4.64% (inactive).

Consider `CCCN(CCC)C(=S)Nc1cc(C(=O)OC)ccc1C(=O)OC`, for which the inhibition is 41% (active).

In the case of `Nc1nonc1-c1nc2ccccc2n1Cc1ccc(F)cc1`, the inhibition was 3.99% (inactive).

As to `C/C(=N\N)c1c(-c2ccccc2)c2cc(Br)ccc2[nH]c1=O`, the inhibition was 21.4% (active).

As to `Cn1c2ccccc2c(=O)c2c(O)cccc21`, the inhibition was 19.5% (active).

As for `COC(=O)COc1ccc2c(c1C)O/C(=C\c1ccco1)C2=O`, the inhibition is 47.4% (active).

Turning to `COc1cc2c(cc1OC)CN(CC(=O)Nc1ccc(F)cc1)CC2`, the inhibition is 16.9% (active).

On to `COc1ccc(C(=O)NCC(c2ccco2)N2CCc3ccccc32)cc1OC` (stereo not given), for which the inhibition was -0.364% (inactive).

Turning to `COC(=O)c1cc2c(ccn2C)n1C`, the inhibition was 21.8% (active).

In the case of `COc1ccc2c(c1)C(=O)Nc1cc(Cl)ccc1N2`, the inhibition is 1.28% (inactive).

Turning to `COC(=O)Cc1ccc(OCC(=O)Nc2ccc(OC(F)(F)F)cc2)cc1`, the inhibition was -0.217% (inactive).

Take `Cc1cccc2cc(C#N)c(N3CCCC3)nc12`: the inhibition was 39.6% (active).

Take `CCCC(C)c1nnc(NC(=O)C2CC(=O)N(c3ccc(OCC)cc3)C2)s1` (stereo not given): the inhibition was 18.4% (active).

As to `Cc1ccn2c(=O)nc(SCC(=O)NCc3ccc4c(c3)OCO4)nc2c1`, the inhibition was -2.18% (inactive).

Turning to `O=C(NC1CC1)C1=C[C@H](c2coc3ccccc3c2=O)C[C@H](OCCCCO)O1`, the inhibition was 8.31% (inactive).

For the compound `CCCNC(=O)CCn1cc(-c2ccc(OC)cc2)nc1CCN`, the inhibition was -0.23% (inactive).

`Cc1ccc(C)c(OCCC(=O)OCC(=O)c2ccc3c(c2)NC(=O)CO3)c1`: the inhibition was 0.406% (inactive).

Consider `Cc1cc(C)c(C#N)c(N2CCC(C(N)=O)CC2)n1`, for which the inhibition was -1.05% (inactive).

On to `Cc1cc(O)c(Sc2ccccc2)c(=O)o1`, for which the inhibition was -1.75% (inactive).

For the compound `CCn1c2ccccc2c2cc(NC(=O)C/C(C)=N/NC(=O)c3ccccc3N)ccc21`, the inhibition was -6.36% (inactive).

Regarding `CC(C)(C)c1ccc(C(=O)NCc2ccco2)cc1`, the inhibition was -1.24% (inactive).

In the case of `Cc1ccc(C)c(-c2nnc(NC(=O)CS(=O)(=O)c3ccccc3)o2)c1`, the inhibition was -0.829% (inactive).

For the compound `COC(=O)C1=CN(Cc2ccc(OC)cc2)C=C(C(=O)OC)C1c1ccc(O)c(OC)c1`, the inhibition is 18.3% (active).

In the case of `COc1cccc(C(=O)c2cc3ccc(O)cc3oc2=O)c1`, the inhibition is 26.4% (active).

Take `Cc1cc(NC(=O)CCS(=O)(=O)c2ccc(F)cc2)no1`: the inhibition was -2.56% (inactive).

`O=C(Nc1ccccc1)c1ccc(NC(=O)c2cccs2)cc1`: the inhibition was -0.113% (inactive).

As a reminder, the inhibition is the relative decrease from the control value, in per cent.
